According to the supplement of paper PMC10811239:

Each compound was assayed on LEGO organoid PTN (PTEN-/-; TP53-/-; NF1-/-) (assay: bioluminescence (viable cell) signal fold change after vs before treatment, normalised to DMSO (ratio); higher = more tumour cell growth / less inhibition). Details: 10 µM; treatment time 6 days.
Protocol: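 Luc2-labelled iPSC-derived glioblastoma-like organoids (LEGOs, genotypes PT = PTEN-/-;TP53-/-, PTCC = plus CDKN2A/B-/-, PTN = plus NF1-/-) were treated with 10 uM drug for 6 days (applied every other day) at 37 C. Bioluminescence imaging was done before treatment and 2 days after the last dose. BLI signals were normalised to the DMSO control on the same day and then to the pre-treatment signal (N=3).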

| SMILES | bioluminescence |
| --- | --- |
| Cl.CN(C)CC\C=C1\c2ccccc2C=Cc2ccccc12 [Cyclobenzaprine hydrochloride] | 3.73 |
| CC(=O)OCC(=O)[C@@]1(O)CC[C@H]2[C@@H]3CCC4=CC(=O)C=C[C@]4(C)[C@H]3[C@@H](O)C[C@@]21C [Prednisolone-21-acetate] | 0.956 |
| C#Cc1cccc(Nc2ncnc3cc(OCCOC)c(OCCOC)cc23)c1.Cl [Erlotinib hydrochloride] | 2.02 |
| O=C(CCCN1CC=C(n2c(=O)[nH]c3ccccc32)CC1)c1ccc(F)cc1 [Droperidol] | 0.372 |
| COc1ccc([C@@H]2CC(=O)c3c(O)cc(O[C@@H]4O[C@H](CO[C@@H]5O[C@@H](C)[C@H](O)[C@@H](O)[C@H]5O)[C@@H](O)[C@H](O)[C@H]4O)cc3O2)cc1O [Hesperidin] | 1.75 |
| CCc1nc(N)nc(N)c1-c1ccc(Cl)cc1 [Pyrimethamine] | 0.803 |
| CCc1cccc2c3c([nH]c12)C(CC)(CC(=O)O)OCC3 (stereo not drawn) [Etodolac] | 1.19 |
| Cl.Clc1cccc(Cl)c1NC1=NCCN1 [Clonidine hydrochloride] | 0.76 |
| NS(=O)(=O)Cc1noc2ccccc12 [Zonisamide] | 1.19 |
| CCN(CC)CC(=O)Nc1c(C)cccc1C [Xylocaine] | 1.22 |
| CCCOc1ccc(S(=O)(=O)NCCC2CCCN2C)cc1-c1nc2c(CCC)nn(C)c2c(=O)[nH]1 (stereo not drawn) [Udenafil] | 1.09 |
| Cc1nc2c([nH]1)CCN(C(=O)c1ccc(NC(=O)c3ccccc3-c3ccccc3)cc1)c1ccccc1-2.Cl [Conivaptan hydrochloride] | 0.375 |
| Cl.Cl.OCCOCCN1CCN(C(c2ccccc2)c2ccc(Cl)cc2)CC1 (stereo not drawn) [Hydroxyzine dihydrochloride] | 2.31 |
| Cc1ccccc1C(OCCN(C)C)c1ccccc1.Cl (stereo not drawn) [Orphenadrine hydrochloride] | 1.59 |
| CC(C(=O)O)c1cccc(C(=O)c2ccccc2)c1 (stereo not drawn) [Ketoprofen] | 1.02 |
| Cc1cnc(NC(=O)C2=C(O)c3ccccc3S(=O)(=O)N2C)s1 [Meloxicam] | 3.3 |
| OCCN1CCN(CCCN2c3ccccc3Sc3ccc(Cl)cc32)CC1 [Perphenazine] | 1.74 |

| SMILES | bioluminescence |
| --- | --- |
| CNCCC(Oc1ccc(C(F)(F)F)cc1)c1ccccc1.Cl (stereo not drawn) [Fluoxetine hydrochloride] | 0.924 |
| CN(C)CCOC(C)(c1ccccc1)c1ccccn1.O=C(O)CCC(=O)O (stereo not drawn) [Doxylamine succinate] | 0.999 |
| CCCN[C@H]1CCc2nc(N)sc2C1.Cl.Cl.O [Pramipexole 2HCl Monohydrate] | 0.629 |
| CO/N=C(\C(=O)N[C@@H]1C(=O)N2C(C(=O)[O-])=C(COC(C)=O)CS[C@H]12)c1csc(N)n1.[Na+] [Cefotaxime sodium] | 0.707 |
| CCCCN1CCCCC1C(=O)Nc1c(C)cccc1C.Cl (stereo not drawn) [Bupivacaine hydrochloride] | 0.809 |
| CC(=O)N[C@@H](CS)C(=O)O [Acetylcysteine] | 3.17 |
| CCN(CC)CC#CCOC(=O)C(O)(c1ccccc1)C1CCCCC1 (stereo not drawn) [Oxybutynin] | 1.53 |
| Cc1oncc1C(=O)Nc1ccc(C(F)(F)F)cc1 [Leflunomide] | 3.5 |
| CSc1ccc2c(c1)N(CCC1CCCCN1C)c1ccccc1S2.Cl (stereo not drawn) [Thioridazine hydrochloride] | 1.56 |
| CS(=O)(=O)CCNCc1ccc(-c2ccc3ncnc(Nc4ccc(OCc5cccc(F)c5)c(Cl)c4)c3c2)o1 [Lapatinib] | 1.93 |
| CC[C@@]1(O)C(=O)OCc2c1cc1n(c2=O)Cc2cc3c(CN(C)C)c(O)ccc3nc2-1.Cl [Topotecan hydrochloride] | 0.171 |
| Cl.O=C1CC2(CCCC2)CC(=O)N1CCCCN1CCN(c2ncccn2)CC1 [Buspirone hydrochloride] | 0.759 |
| CN(C)CC(c1ccc(O)cc1)C1(O)CCCCC1 (stereo not drawn) [Desvenlafaxine] | 0.36 |
| COc1cc(C(=O)NCc2ccc(OCCN(C)C)cc2)cc(OC)c1OC.Cl [Trimethobenzamide hydrochloride] | 0.646 |
| CS(=O)(=O)CCNCc1ccc(-c2ccc3ncnc(Nc4ccc(OCc5cccc(F)c5)c(Cl)c4)c3c2)o1.Cc1ccc(S(=O)(=O)O)cc1.Cc1ccc(S(=O)(=O)O)cc1 [Lapatinib Ditosylate] | 0.778 |
| Cl.N=C1CCCN1Cc1[nH]c(=O)[nH]c(=O)c1Cl [Tipiracil hydrochloride] | 0.848 |
